27 compounds from PubChem BioAssay AID623908 (Johns Hopkins Ion Channel Center, 2012) can be followed below.

Molecules are shown by their SMILES. Screen size: about 2,500 compounds; about 1,500 (60%) were called active.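 How the source made its calls: active means duplicate-averaged ratio beyond 3 SD from buffer wells, up or down, though filed actives are nearly all decreases; inactive means the rest.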 So high a share suggests a set chosen from earlier hits. The list is a sample of the results.

This test is described as follows: dye ratio change in CHT-lacking host cells – cell-based, parental HEK293, membrane potential dye, counter-screen for CHT activator project (AID 623908). The conditions noted are these: parental HEK293, membrane potential dye fluorescence (FDSS); at 10 µM; measured after EC20 choline addition.
`N=c1c2c3c(sc2ncn1N)CCCCC3`: the ratio readout change is -39.8 (active).

With `O=C(Nc1ccccc1N1CCN(c2ccccc2)CC1)c1cccc(F)c1`, the ratio readout change entry was “inactive”.

`CC(Sc1nc2ccccc2c(=O)n1Cc1ccco1)C(=O)c1ccccc1` (configuration not stated): the ratio readout change entry is “inactive”.

For `N#C/C(=C\c1ccc(-c2cccc([N+](=O)[O-])c2)o1)C(=O)NCCN1CCOCC1`, the ratio readout change was -21.1 (active).

Regarding `CCN(CC)CCC(c1cc(OC)c(OC)c(OC)c1)c1c(OC)cc(OC)c2c(-c3ccccc3)cc(=O)oc12` (configuration not stated), the ratio readout change was -25.5 (active).

For `CC(C)(C)Nc1nc(-c2ccccn2)nc2ccccc12`, the ratio readout change is -76.9 (active).

Take `COc1cc2nc(N3CCN(C(=O)[C@@H]4CCCO4)CC3)nc(N)c2cc1OC`: the ratio readout change was -39.5 (active).

Regarding `COc1ccc(Nc2cc(C)nc(-n3nc(C)cc3C)n2)cc1`, the ratio readout change entry was “inactive”.

As for `CC1(C)Cc2c(sc3nc4n(c(=N)c23)CCCCC4)CO1`, the ratio readout change was -42.5 (active).

Consider `O=C(C1=C(O)C(=O)N(Cc2ccccc2)C1c1ccco1)c1ccco1` (configuration not stated), for which the ratio readout change result is “inactive”.

For `O=C1c2ccccc2C(=O)c2c1cccc2N1CCN(CCO)CC1`, the ratio readout change was -73.9 (active).

As to `CN1CCN(c2nc(Nc3ccc(O)cc3)nc3ccccc23)CC1`, the ratio readout change was -71.3 (active).

Consider `C[C@]1(C(=O)NCCc2c[nH]c3ccccc23)C=C[C@@H](Cc2ccccc2)N1C(=O)c1ccccc1`, for which the ratio readout change result is “inactive”.

Turning to `O=C(CCC1CCN(C(=O)c2cccc(Cl)c2F)CC1)Nc1ccccc1`, the ratio readout change entry is “inactive”.

For `COc1ccc(CC2c3cc(OC)c(OC)cc3CC[N+]2(C)CCC(=O)OCCCCCOC(=O)CC[N+]2(C)CCc3cc(OC)c(OC)cc3C2Cc2ccc(OC)c(OC)c2)cc1OC` (configuration not stated), the ratio readout change is -31.4 (active).

`C=CCNc1nnc(C)c2ccccc12`: the ratio readout change is -50.7 (active).

`Cc1ccc(C(=O)C[n+]2cc(-c3ccccc3)n3c2CCCCC3)cc1`: the ratio readout change entry was “inactive”.

Take `CN(C)c1cc[n+](Cc2ccccc2)cc1`: the ratio readout change was -40.2 (active).

Regarding `CCCCN(CCCC)CC(O)Cn1c2ccccc2c(=O)c2ccccc21` (configuration not stated), the ratio readout change is -21.9 (active).

In the case of `O=C(COC(=O)C1CCN(S(=O)(=O)c2ccc3c(c2)OCCO3)CC1)Nc1ccccc1OC(F)F`, the ratio readout change entry is “inactive”.

Regarding `COc1ccccc1NC(=O)C1=C(C)Nc2nc3ccccc3n2C1c1cccs1` (configuration not stated), the ratio readout change entry is “inactive”.

On to `CN(C)c1cc(N)c2ccccc2n1` (tested in a mixture with another compound), for which the ratio readout change was -62.3 (active).

Regarding `CCN1/C(=C/c2ccc3ccc(C)cc3[n+]2CC)Sc2ccccc21`, the ratio readout change result is “inactive”.

Regarding `COc1ccc(Cn2c(-c3ccc(Cl)cc3)c[n+]3ccccc23)cc1`, the ratio readout change is -66.1 (active).

For `COc1cc2c(cc1OC)C(c1cccc([N+](=O)[O-])c1)=NCC2`, the ratio readout change is -64.5 (active).

For `O=C(NCCC1=CCCCC1)C1CCN(Cc2cnn(-c3ccccc3)c2-n2cccc2)CC1`, the ratio readout change result is “inactive”.

As to `CC(=O)N1CC[n+]2c(-c3ccc([N+](=O)[O-])cc3)csc21`, the ratio readout change was -25.4 (active).
